# Experimental data taken from the supplement of paper PMC6555819.
# Assays:
# Assay in all cases: PBM binding z-score (relative to random genomic background probes); higher = stronger binding; sequences stand for … in GC…GCGATTGACAGCGTAGAATGAAGG
# [1] = system: FXR:RXRa (NR concentration 270 nM, RXRa partner concentration 90 nM)
# How it was run: (§1)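 Binding z-scores were set against random background probes. The data came from custom Agilent 4×180K protein-binding microarrays carrying double-stranded probes with 34-nt variable regions, incubated 1 h with ligand-free nuclear receptor dimers. Partner-specific antibodies detected binding, and scanned fluorescence was regression-normalized.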
# [2] = system: LXRa:RXRa (NR concentration 270 nM, RXRa partner concentration 90 nM)
# How it was run: as §1
# [3] = system: LXRa homodimer (NR concentration 270 nM)
# How it was run: as §1
# [4] = system: LXRb:RXRa (NR concentration 270 nM, RXRa partner concentration 90 nM)
# How it was run: as §1
# [5] = system: LXRb homodimer (NR concentration 270 nM)
# How it was run: as §1
# [6] = system: PPARa:RXRa (NR concentration 270 nM, RXRa partner concentration 90 nM)
# How it was run: as §1
# [7] = system: PPARg:RXRa (NR concentration 180 nM, RXRa partner concentration 90 nM)
# How it was run: as §1
# [8] = system: PPARg:RXRa 270nM:90nM, anti-RXR (NR concentration 270 nM, RXRa partner concentration 90 nM)
# How it was run: as §1
# [9] = system: PPARg:RXRa 30nM:10nM, anti-RXR (NR concentration 30 nM, RXRa partner concentration 10 nM)
# How it was run: as §1
# [10] = system: PPARg:RXRa 90nM:30nM, anti-RXR (NR concentration 90 nM, RXRa partner concentration 30 nM)
# How it was run: as §1
# [11] = system: PPARg:RXRa DBDmut IVT, anti-RXR (DBD mutation: RXRa K156A/R161A, NR concentration 270 nM, RXRa partner concentration 90 nM)
# How it was run: as §1
# [12] = system: PPARg:RXRa IVT, anti-PPARg (NR concentration 270 nM, RXRa partner concentration 90 nM)
# How it was run: as §1
# [13] = system: PPARg DBDmut:RXRa IVT, anti-PPARg (DBD mutation: PPARg1 K132A/R137A, NR concentration 270 nM, RXRa partner concentration 90 nM)
# How it was run: as §1
# [14] = system: PPARg DBDmut IVT, anti-PPARg (DBD mutation: PPARg1 K132A/R137A, NR concentration 270 nM)
# How it was run: as §1
# [15] = system: PPARg homodimer (NR concentration 180 nM)
# How it was run: as §1
# [16] = system: PXR:RXRa (NR concentration 270 nM, RXRa partner concentration 90 nM)
# How it was run: as §1
# [17] = system: PXR homodimer (NR concentration 270 nM)
# How it was run: as §1
# [18] = system: RARa:RXR (NR concentration 270 nM, RXRa partner concentration 90 nM)
# How it was run: as §1
# [19] = system: RARa homodimer (NR concentration 270 nM)
# How it was run: as §1
# [20] = system: RARb:RXRa (NR concentration 270 nM, RXRa partner concentration 90 nM)
# How it was run: as §1
Sequence,PBM binding z-score [1],PBM binding z-score [2],PBM binding z-score [3],PBM binding z-score [4],PBM binding z-score [5],PBM binding z-score [6],PBM binding z-score [7],PBM binding z-score [8],PBM binding z-score [9],PBM binding z-score [10],PBM binding z-score [11],PBM binding z-score [12],PBM binding z-score [13],PBM binding z-score [14],PBM binding z-score [15],PBM binding z-score [16],PBM binding z-score [17],PBM binding z-score [18],PBM binding z-score [19],PBM binding z-score [20]
CCTACTGGGCCAGAAAGGTCATTGATGCCGATAA,3.9,4.7,3.35,4.16,0.28,4.76,2.59,3.87,1.21,2.91,2.56,3.3,-0.848,-1.13,2.14,4.76,2.21,5.01,1.75,3.73
ATCGAAAGGTCGACGAGGTGATTATACACCGTTT,4.8,3.43,0.0538,2.93,0.337,4.39,2.85,3.08,1.22,2.14,0.604,1.86,1.29,0.577,1.31,3.32,1.07,3.76,0.346,3.78
TCATATAGGTAAATGCTAGCTGAAAGTCCGATCT,0.654,0.665,-0.000947,0.713,-0.112,1.04,0.413,1.96,3.71,2.81,3.73,1.89,0.625,1.15,0.314,0.592,0.27,0.762,0.642,0.242
AGAATGAGATTATTAAGATCAGGGAATTGCGGTC,-1.55,-0.864,-0.323,-0.702,-0.452,-0.715,0.449,-0.292,-0.0999,-0.261,-0.986,0.00075,0.944,0.0181,-0.475,-0.605,-0.339,-0.5,0.637,-0.639
CGTCAAAGTTCAACTACGGTAACGTAAAGCACGC,6.73,6.61,4.35,4.24,2.11,5.17,4.85,5.54,2.32,4.26,0.132,1.78,0.517,0.931,3.69,5.14,3.79,4.38,2.22,5.2
TCATATAGGTAAAGGTCAAAGTCGAACGATATGA,6.53,6.13,4.7,5.5,2.62,6.15,7.64,6.9,6.04,7.15,4.49,5.4,2.71,1.9,5.15,5.54,1.88,6.36,3.75,5.17
